According to PubChem BioAssay (NCI):
Compounds without any hit were thinned out: in the full panel of roughly 79,000, 15% have a hit. Values without a mark were called inactive. Calls of active or inactive are those of the source. No stated cut-off is given here; in the data, active means growth inhibition above about 70%; inactive means the rest.

Tests used:
[1] = NCI Yeast Anticancer Drug Screen. Data for the rad50 strain (AID 155);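 further: 0% = growth of vehicle-only cultures of the same strain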; conditions: S. cerevisiae rad50 strain growth inhibition, stronger effect = higher value
Method in brief: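 Growth of the mutant yeast was measured after compound exposure and referenced to vehicle-treated cultures.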

[2] = NCI Yeast Anticancer Drug Screen. Data for the mec2-1 strain (AID 157); conditions: S. cerevisiae mec2-1 strain, stronger effect = higher value
Method in brief: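 Using mec2-1 yeast: add compound, measure growth, express inhibition versus vehicle-treated cultures.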

[3] = NCI Yeast Anticancer Drug Screen. Data for the sgs1 mgt1 strain (AID 161);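 further: 0% = growth of cultures given vehicle only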; conditions: S. cerevisiae sgs1 mgt1 strain, stronger effect = higher value
Method in brief: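 Compounds are added to genetically altered yeast, and growth is compared with cultures given vehicle alone to give percent inhibition.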

[4] = NCI Yeast Anticancer Drug Screen. Data for the cln2 rad14 strain (AID 165);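 further: 0% = growth equal to vehicle treated cultures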; conditions: S. cerevisiae cln2 rad14 strain, stronger effect = higher value
Method in brief: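 Yeast strain cln2 rad14, bearing defects in cell cycle control and DNA repair, serves as the test system; values reflect growth inhibition compared with vehicle.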

[5] = NCI Yeast Anticancer Drug Screen. Data for the bub3 strain (AID 167); conditions: S. cerevisiae bub3 mutant strain, stronger effect = higher value
Method in brief: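 Whole-cell yeast assay. The mutant strain was incubated with compounds, and growth inhibition was determined by comparison with vehicle-treated cells.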

[6] = NCI Yeast Anticancer Drug Screen. Data for the mlh1 rad18 strain (AID 175); conditions: S. cerevisiae mlh1 rad18 strain growth inhibition, stronger effect = higher value
Method in brief: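 Steps: expose repair-defective yeast to compound; measure growth; express inhibition against vehicle-treated controls.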

[7] = at 5.0 µM (retest, dose inferred, filed as 0.5)
[8] = at 50.0 µM (retest, dose inferred, filed as 5.0)

Structure (SMILES)	growth inhibition [1, 7]	growth inhibition [1, 8]	growth inhibition ([1]; at 50.0 µM)	growth inhibition [2, 7]	growth inhibition [2, 8]	growth inhibition ([2]; at 50.0 µM)	growth inhibition [3, 7]	growth inhibition [3, 8]	growth inhibition ([3]; at 50.0 µM)	growth inhibition [4, 7]	growth inhibition [4, 8]	growth inhibition ([4]; at 50.0 µM)	growth inhibition [5, 7]	growth inhibition [5, 8]	growth inhibition ([5]; at 50.0 µM)	growth inhibition [6, 7]	growth inhibition [6, 8]	growth inhibition ([6]; at 50.0 µM)
O=S1(=O)CC=C1c1ccccc1	8%	78% (active)	96.3% (active)	8%	92% (active)	96.5% (active)	7%	89% (active)	94.8% (active)	5%	61%	73.8% (active)	2%	84% (active)	95.2% (active)	2%	92% (active)	97.7% (active)
O=C(Nc1ccccc1)C(F)(F)C(F)(F)C(F)(F)F	6%	2%	12.6%	-1%	-24%	12.7%	17%	14%	-0.35%	5%	5%	26.1%	15%	27%	-1%	5%	28%	11.6%
COc1cc2c(cc1OC)C(=O)C(C)(c1ccccc1)NC2 (centres undefined)	20%	2%	91.9% (active)	9%	42%	98.8% (active)	3%	-1%	92.4% (active)	10%	56%	99.5% (active)	2%	31%	97.3% (active)	4%	-3%	97.8% (active)
CCOC(=O)C(/C=N\C(=S)Nc1ccc(Cl)c(Cl)c1)=C(/O)c1ccccc1	2%	58%	83.3% (active)	-3%	45%	69%	11%	38%	75.5% (active)	-8%	45%	78.6% (active)	12%	35%	78.4% (active)	-9%	49%	81.2% (active)
CCCCCCCCCCCCCCCCP(=O)([O-])OCC[N+](C)(C)C	-34%	99% (active)	80.8% (active)	-32%	99% (active)	87.3% (active)	0%	99% (active)	89.2% (active)	-27%	99% (active)	89.5% (active)	-32%	98% (active)	88.5% (active)	-26%	98% (active)	91.5% (active)
O=Cc1ccc(-c2nccc3c2[nH]c2ccccc23)o1	23%	35%	78.2% (active)	15%	17%	26.9%	17%	20%	19.1%	12%	16%	16.1%	24%	14%	8.9%	21%	25%	-1.45%
CSC(=S)/C(=C/Nc1ncccn1)c1ccccc1	5%	97% (active)	94.8% (active)	3%	99% (active)	93.5% (active)	-3%	94% (active)	79% (active)	1%	62%	95% (active)	-3%	94% (active)	91.8% (active)	7%	97% (active)	94.5% (active)
S=P([S][Sn]([S]P(=S)(c1ccccc1)c1ccccc1)([c]1ccccc1)[c]1ccccc1)(c1ccccc1)c1ccccc1	22%	82% (active)	34.9%	21%	73% (active)	19.6%	33%	96% (active)	91.9% (active)	25%	48%	89.9% (active)	24%	69%	89.2% (active)	33%	92% (active)	77.8% (active)
CCC[CH2][Sn]([CH2]CCC)([O]C(=O)c1cc(F)ccc1F)[O]C(=O)c1cc(F)ccc1F	42%	42%	84.1% (active)	25%	25%	83.6% (active)	33%	33%	73.1% (active)	13%	13%	70.4% (active)	22%	22%	79.2% (active)	20%	20%	78.2% (active)
CC1=CC(=O)C=C(Br)C1=O	18%	99% (active)	98.8% (active)	12%	99% (active)	99.5% (active)	6%	95% (active)	99.3% (active)	2%	41%	87.7% (active)	11%	99% (active)	99.2% (active)	13%	99% (active)	99.2% (active)
Nc1c(-c2ccc(Cl)cc2)[n+]([O-])c2ccccc2[n+]1[O-]	-16%	4%	19.2%	-8%	-10%	13.2%	1%	-10%	34.4%	24%	11%	47.7%	-3%	11%	8.45%	15%	6%	37.2%
O=C1/C(=C/c2ccc(Cl)cc2)CSC/C1=C\c1ccc(Cl)cc1	23%	37%	2.35%	12%	37%	4%	19%	53%	9.35%	18%	34%	-2.2%	25%	62%	5.55%	16%	42%	-9.1%
COc1ccc2c(c1)N=C(N)n1c(nc3ccccc31)S2	-1%	51%	60.6%	-6%	42%	54.6%	-10%	83% (active)	74.3% (active)	-33%	34%	36.1%	-37%	36%	69.7%	-14%	57%	56.8%
Clc1ccc(CN2COc3c(cc(Cl)c4cccnc34)C2)cc1Cl	43%	97% (active)	95.4% (active)	-12%	97% (active)	97.5% (active)	10%	98% (active)	70.6% (active)	-11%	97% (active)	44.4%	3%	97% (active)	-4.9%	13%	96% (active)	47.9%
COc1cc(O)c2c(c1)C(=O)C1=C(C2=O)[C@@H](C)OC(C)[C@H]1O (some centres undefined)	8%	96% (active)	53.4%	2%	94% (active)	6.2%	8%	97% (active)	-4.5%	1%	95% (active)	-22.4%	21%	97% (active)	-2.75%	8%	97% (active)	-6.25%
O=C1NC(=S)S/C1=C\c1ccc(F)cc1	-4%	6%	76% (active)	7%	15%	85.7% (active)	2%	22%	74.1% (active)	-9%	1%	64.8%	-2%	0%	57%	-4%	4%	80.3% (active)
CC(CCN)(CCN)[N+](=O)[O-]	16%	18%	8.3%	-1%	-27%	15.8%	-4%	27%	-13.6%	-25%	-2%	46.3%	-5%	-1%	6.9%	4%	9%	15.4%
O=C1CCC(O)N1CN1C(=O)CCC1O (centres undefined)	-4%	1%	36.1%	-4%	-17%	18.4%	9%	-3%	22.9%	-17%	10%	20.8%	18%	-4%	22.1%	-6%	-10%	46.5%
